The nature of assay [1]: qHTS assay to test for compound auto fluorescence at 535 nm (green) in HEK293 cells (AID 720680). In general terms: Quantitative high-throughput screening tests each substance at several concentrations.
Assay [2] in a line: qHTS assay to test for compound auto fluorescence at 590 nm (red) in HEK293 cell free culture (AID 720683). Put shortly: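 Tox21 10K library compounds were pinned into cell-free DMEM with 10% FBS and fluorescence was read at excitation 540 nm. Activity is expressed as Rose Bengal sodium equivalency.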
The nature of assay [3]: qHTS assay to test for compound auto fluorescence at 590 nm (red) in HepG2 cell free culture (AID 720684). Further: potency means the concentration at half of the fitted maximal effect. In short, it runs like this: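 Ex 540 / Em 590 nm read of compound in cell-free MEM (10% FBS). Rose Bengal sodium reference.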
A short description of assay [4]: qHTS assay to test for compound auto fluorescence at 460 nm (blue) in HepG2 cell free culture (AID 720685). Put shortly: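 Cell-free plates of MEM plus 10% FBS received 23 nL compound or DMSO vehicle; blue-channel (405/460 nm) intensity scored against triamterene as reference fluorophore.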
The nature of assay [5]: qHTS assay to test for compound auto fluorescence at 535 nm (green) in HepG2 cell free culture (AID 720686).
Assay [6] in a line: qHTS assay to test for compound auto fluorescence at 460 nm (blue) in HepG2 cells (AID 720687). Put shortly:
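Cells (2,000/well in MEM with 10% FBS) attached overnight at 37 C, then were exposed to compound or DMSO for 1 hr at 37 C, 5% CO2. Fluorescence read at Ex/Em 405/460 nm, expressed as triamterene-equivalent signal.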

Assay [7] concerns the target Glucocorticoid receptor (Homo sapiens) (UniProt P04150). Kind of assay: qHTS assay to identify small molecule agonists of the glucocorticoid receptor (GR) signaling pathway (AID 720691; active means well fitted activation curve with a large enough effect in the signal ratio in the repeat runs, not every such curve was filed as active; the % refers to the signal ratio). Put shortly: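 Steps: seed GR-bla HeLa cells, incubate 4 h at 37 C/5% CO2; pin-transfer DMSO-dissolved compounds; incubate 18 h at 37 C; add LiveBLAzer B/G FRET substrate; after 2 h at room temperature, measure fluorescence.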

Assay [8] can be described thus: qHTS assay to identify small molecule antagonists of the glucocorticoid receptor (GR) signaling pathway - cell viability counter screen (AID 720693). Further: nearly all actives have a fitted effect of over 55% in size.
Assay [9] is described as follows: qHTS assay to identify small molecule antagonists of the androgen receptor (AR) signaling pathway - cell viability counter screen (AID 743033; further: nearly all actives have a fitted effect of over 45% in size; further: potency means the concentration at half of the fitted maximal effect).
Assay [10] can be described thus: qHTS assay to identify small molecule antagonists of the androgen receptor (AR) signaling pathway using the MDA cell line - cell viability counter screen (AID 743041; further: nearly all actives have a fitted effect of over 45% in size; further: potency means the concentration at half of the fitted maximal effect). In short, it runs like this: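 In this qHTS counter assay, fluorescence intensity after CellTiter-Fluor addition indicated viability of MDA-kb2 AR-luc cells given compounds and R1881 for 16 h at 37C.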

Assay [11] in a line: qHTS assay to test for compound auto fluorescence at 535 nm (green) in HEK293 cell free culture (AID 720682). Put shortly: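 Steps: dispense DMEM/10% FBS into empty wells; pin in compound or DMSO; measure fluorescence at 485/535 nm. Values are fluorescein equivalents.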
The target in assay [12] is Glucocorticoid receptor (Homo sapiens) (UniProt P04150). The assay can be described thus: qHTS assay to identify small molecule antagonists of the glucocorticoid receptor (GR) signaling pathway (AID 720692; active means well fitted inhibition curve with a large enough effect in the signal ratio in the repeat runs, not every such curve was filed as active; the % refers to the signal ratio; further: potency means the concentration at half of the fitted maximal effect). In short, it runs like this: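 Antagonism was scored as loss of dexamethasone-driven (5 nM final) reporter signal in HeLa cells bearing a glucocorticoid response element–beta-lactamase construct, after 18 h compound exposure at 37 C and 2 h FRET substrate loading.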
Chain of Glucocorticoid receptor (Homo sapiens) (P04150 whole entry, looked up): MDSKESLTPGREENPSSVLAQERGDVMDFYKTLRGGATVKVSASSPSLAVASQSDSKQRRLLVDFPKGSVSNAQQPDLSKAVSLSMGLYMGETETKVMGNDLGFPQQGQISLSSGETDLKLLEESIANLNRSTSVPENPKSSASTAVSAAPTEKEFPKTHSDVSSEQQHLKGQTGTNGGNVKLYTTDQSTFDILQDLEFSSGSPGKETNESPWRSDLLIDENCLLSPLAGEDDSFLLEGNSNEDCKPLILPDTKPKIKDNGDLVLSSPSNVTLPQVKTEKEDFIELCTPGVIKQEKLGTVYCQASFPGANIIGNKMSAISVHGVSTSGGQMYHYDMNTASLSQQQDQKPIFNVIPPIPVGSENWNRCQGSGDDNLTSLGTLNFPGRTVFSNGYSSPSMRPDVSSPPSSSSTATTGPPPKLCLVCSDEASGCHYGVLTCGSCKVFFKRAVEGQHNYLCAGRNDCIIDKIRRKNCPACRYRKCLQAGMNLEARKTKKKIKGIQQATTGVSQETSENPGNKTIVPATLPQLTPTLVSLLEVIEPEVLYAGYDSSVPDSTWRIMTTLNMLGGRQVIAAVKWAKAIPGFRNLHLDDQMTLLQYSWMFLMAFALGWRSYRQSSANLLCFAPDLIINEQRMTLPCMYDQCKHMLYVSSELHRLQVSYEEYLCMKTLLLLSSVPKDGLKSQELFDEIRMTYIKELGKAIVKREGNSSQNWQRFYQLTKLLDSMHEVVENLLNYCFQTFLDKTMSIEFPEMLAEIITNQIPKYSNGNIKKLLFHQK

Assay [13] in a line: qHTS assay for identifying genotoxic compounds that show differential cytotoxicity against isogenic chicken DT40 cell lines with known DNA damage response pathways - wild type cell line (AID 743012). Further: nearly all actives have a fitted effect of over 60% in size. Further: potency means the concentration at half of the fitted maximal effect. Put shortly:
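Cytotoxicity in repair-proficient parental chicken DT40 cells serves as the comparator for Rad54/Ku70- and Rev3-deficient lines. Cells were exposed to compounds for 40 h at 37 C/5% CO2, and ATP-based luminescence (CellTiter-Glo) measured viability.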

Assay [14] is described as follows: qHTS assay for identifying genotoxic compounds that show differential cytotoxicity against isogenic chicken DT40 cell lines with known DNA damage response pathways - Rev3 mutant cell line (AID 743014). Further: nearly all actives have a fitted effect of over 55% in size. Further: potency means the concentration at half of the fitted maximal effect.
Assay [15] in a line: qHTS assay for identifying genotoxic compounds that show differential cytotoxicity against isogenic chicken DT40 cell lines with known DNA damage response pathways - Rad54/Ku70 mutant cell line (AID 743015). Further: nearly all actives have a fitted effect of over 60% in size. Further: potency means the concentration at half of the fitted maximal effect.
The nature of assay [16]: qHTS assay to test for compound auto fluorescence at 460 nm (blue) in HEK293 cell free culture (AID 720681). In short, it runs like this:
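Test compounds were pinned into cell-free culture medium (DMEM with 10% FBS) and fluorescence was read directly at Ex/Em 405/460 nm. Signals were expressed as fluorescence equivalents of triamterene, with DMSO vehicle as control.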

In assay [17] the target is Androgen receptor (Homo sapiens) (UniProt P10275). The assay can be described thus: qHTS assay to identify small molecule antagonists of the androgen receptor (AR) signaling pathway (AID 743035; active means well fitted inhibition curve with a large enough effect in the signal ratio in the repeat runs, not every such curve was filed as active; the % refers to the signal ratio). Put shortly:
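Steps: seed AR-UAS-bla GripTite HEK293 cells, incubate 4 h at 37C; pin in test compound, then add agonist R1881; incubate 16 h at 37C; add LiveBLAzer B/G FRET substrate, 2 h at room temperature; read fluorescence.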

Assay [18] has the same target. Kind of assay: qHTS assay to identify small molecule agonists of the androgen receptor (AR) signaling pathway (AID 743036; active means well fitted activation curve with a large enough effect in the signal ratio in the repeat runs, with a control signal flat, not every such curve was filed as active; the % refers to the signal ratio). Put shortly: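 Reporter line: GeneBLAzer AR-UAS-bla-GripTite (HEK293). Steps: plate cells, 4 h rest, add compounds, 16 h at 37C, add LiveBLAzer B/G substrate, 2 h at RT, read fluorescence.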
The target is the same in assay [19]. The assay can be described thus: qHTS assay to identify small molecule agonists of the androgen receptor (AR) signaling pathway using the MDA cell line (AID 743040; further: nearly all actives have a fitted effect of over 20% in size). Put shortly: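 Cell-based luciferase reporter: MDA-kb2, MMTV promoter (AR + GR response elements). 16 h compound exposure at 37C; ONE-Glo, 30 min RT, luminescence.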
For assay [20] the target is unchanged. Kind of assay: qHTS assay to identify small molecule antagonists of the androgen receptor (AR) signaling pathway using the MDA cell line (AID 743042; further: nearly all actives have a fitted effect of over 55% in size). Put shortly: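 MDA-kb2 cells (human breast carcinoma, stably carrying an MMTV-luciferase reporter responsive to AR and GR) were plated at 3,000 cells/well and preincubated 5 hr at 37C, then given compound plus R1881 agonist for 16 h. ONE-Glo luminescence was read.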

The source of these data is PubChem BioAssay (Tox21).

Several values for one entry are separate records, joined by “and”; a condition that tells them apart may be missing. Equal values may be shown once. Records with an inconclusive call do not appear. Some structures have more than one record in an assay (separate samples or runs), and their calls can disagree. Activity calls are given as the source filed them. Unless noted, the call rests on the fitted dose curve; in most records, active means well fitted curve in the direction sought with a large enough effect in the repeat runs; inconclusive means weak or mixed curves; inactive means no such curve, though single readings can be large; an effect the other way counts as inactive or inconclusive.
Tags describe the fitted curve by direction and shape or compound fluorescence and quenching.

Chain of Androgen receptor (Homo sapiens) (P10275 whole entry, looked up): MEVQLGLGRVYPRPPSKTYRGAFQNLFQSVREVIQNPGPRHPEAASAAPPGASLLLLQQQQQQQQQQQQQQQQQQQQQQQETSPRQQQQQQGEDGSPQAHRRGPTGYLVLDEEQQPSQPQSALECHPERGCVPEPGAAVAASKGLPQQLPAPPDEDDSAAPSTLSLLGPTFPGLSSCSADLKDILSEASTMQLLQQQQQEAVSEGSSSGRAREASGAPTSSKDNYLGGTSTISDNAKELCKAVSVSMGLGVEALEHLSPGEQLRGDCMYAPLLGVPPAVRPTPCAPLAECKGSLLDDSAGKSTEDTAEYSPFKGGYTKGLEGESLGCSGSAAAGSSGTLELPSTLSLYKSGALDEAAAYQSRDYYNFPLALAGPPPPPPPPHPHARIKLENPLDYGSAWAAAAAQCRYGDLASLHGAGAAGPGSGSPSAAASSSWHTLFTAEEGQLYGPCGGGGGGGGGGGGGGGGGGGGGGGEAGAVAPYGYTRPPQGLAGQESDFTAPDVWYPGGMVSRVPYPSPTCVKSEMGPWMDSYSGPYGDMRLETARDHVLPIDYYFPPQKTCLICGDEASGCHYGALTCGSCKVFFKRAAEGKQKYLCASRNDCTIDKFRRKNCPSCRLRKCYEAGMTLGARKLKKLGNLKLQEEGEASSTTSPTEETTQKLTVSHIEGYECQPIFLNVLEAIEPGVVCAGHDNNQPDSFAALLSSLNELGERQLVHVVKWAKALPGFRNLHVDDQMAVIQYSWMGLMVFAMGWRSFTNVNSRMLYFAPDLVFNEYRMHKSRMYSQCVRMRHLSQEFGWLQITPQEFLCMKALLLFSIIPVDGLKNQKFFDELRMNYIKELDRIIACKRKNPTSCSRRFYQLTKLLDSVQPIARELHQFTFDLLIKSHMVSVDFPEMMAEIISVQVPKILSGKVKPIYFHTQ

Consider `CC(C)(C)C1CCC(=O)CC1`, for which the Potency result in assay [1], in assay [2], in assay [3], in assay [4], in assay [5] and in [6] was “inactive” throughout. In addition, the Potency entry in [7], in assay [8], in [9] and in [10] was “inactive” each time.
In the case of `CCCCCCC1CCCC(=O)O1` (stereo not drawn), the Potency entry in assay [1], in assay [11], in [2], in assay [3], in [4] and in [5] was “inactive” each time. The Potency result in assay [6], in assay [7], in [12], in [8], in assay [13] and in assay [14] was “inactive” in each case. In addition, the Potency entry in [15] and in [9] was “inactive” throughout.
In the case of `Cl[Si](Cl)(c1ccccc1)c1ccccc1`, the Potency result in assay [1], in assay [3], in assay [4], in assay [5], in assay [6] and in assay [7] was “inactive” each time. Also, the Potency result in assay [8], in [14], in assay [15], in assay [9] and in [10] was “inactive” throughout.
On to `CC1=Nc2ccccc2C1(C)C`, for which the Potency entry in assay [1], in assay [11], in assay [2], in assay [3], in assay [4] and in assay [5] was “inactive” each time. The Potency entry in [6], in assay [7], in [8], in [13], in assay [14] and in assay [9] was “inactive” each time. Also, the Potency entry in [10] was “inactive”.
Turning to `CCCCC(CC)COC(=O)CCCCC(=O)OCc1ccccc1` (stereo not drawn), the Potency entry in assay [16], in [11], in assay [2], in [3], in [4] and in assay [5] was “inactive” throughout. Moreover, the Potency entry in assay [6], in [7], in assay [12], in assay [8], in assay [13] and in assay [14] was “inactive” in each case. Besides, the Potency result in assay [15], in assay [9] and in [10] was “inactive” in each case.
As to `CCC(=O)OC(=O)CC`, the Potency result in [1], in assay [11], in [2], in assay [3], in assay [4] and in [5] was “inactive” throughout. The Potency result in assay [6], in [7], in assay [12], in [8], in [13] and in assay [14] was “inactive” throughout. For the same compound, the Potency entry in assay [15] and in assay [9] was “inactive” each time.
For `CC(C)CCCCCOC(=O)CCS`, the Potency result in assay [1], in assay [11], in assay [2], in [3], in assay [4] and in assay [5] was “inactive” in each case. Further, the Potency result in [6], in [7], in assay [12], in assay [8], in assay [13] and in assay [15] was “inactive” throughout. The Potency result in [9] and in assay [10] was “inactive” each time.
For the compound `CCN(CC)c1ccc2c(-c3ccc(S(=O)(=O)O)cc3S(=O)(=O)[O-])c3ccc(=[N+](CC)CC)cc-3oc2c1`, the Potency result in assay [1], in assay [11], in assay [4], in assay [5], in assay [6] and in [7] was “inactive” throughout. Also, the Potency entry in [12], in assay [8], in assay [17] and in [18] was “inactive” in each case. The results for the Potency in assay [3] and in [10] were 0.355 µM [fluorescent] (active) and 11.2 µM (active), respectively. In addition, the compound was classed as inactive in [19].
With `O=c1[nH]c2ccccc2n1CCCN1CCN(C(c2ccccc2)c2ccccc2)CC1`, the Potency entry in [1], in assay [11], in [2], in assay [3], in assay [4] and in [5] was “inactive” in each case. Moreover, the Potency entry in assay [7], in assay [8], in [9] and in [10] was “inactive” each time. In addition, the Potency in assay [13] was 5.96 µM (active); in assay [14] it was 6.68 µM (active).
`Nc1ccc(NCCO)c([N+](=O)[O-])c1`: the Potency result in [1], in [11], in assay [2], in assay [3], in [4] and in assay [5] was “inactive” each time. In addition, the Potency entry in [6], in assay [7], in assay [12], in assay [8], in [15] and in assay [9] was “inactive” in each case.
In the case of `O=C(/C=C/c1ccccc1)OC/C=C/c1ccccc1`, the Potency entry in [11], in [2], in assay [3], in assay [4], in [5] and in assay [6] was “inactive” each time. Also, the Potency result in assay [7], in assay [12], in assay [8], in [9], in assay [17] and in assay [18] was “inactive” each time. In addition, the Potency entry in [10] and in assay [20] was “inactive” in each case. In addition, the Potency in assay [13] was 17.2 µM (active); in [14], 15.4 µM (active); in [15], 13.7 µM (active). Further, in [19], the result was inactive.
Take `COc1cc(S(=O)(=O)O)c(C)cc1N=Nc1c(O)ccc2cc(S(=O)(=O)O)ccc12`: the Potency result in assay [16], in assay [11], in [2], in assay [3], in assay [4] and in [5] was “inactive” in each case. Moreover, the Potency entry in assay [6], in assay [7], in assay [12], in assay [8] and in assay [9] was “inactive” throughout. Besides, in [10], the Potency is 24.3 µM (active).
For the compound `O=[N+]([O-])c1ccc(O)cc1C(F)(F)F`, the Potency entry in assay [16], in [11], in assay [2], in assay [3], in [4] and in assay [5] was “inactive” in each case. For the same compound, in [7], the Potency entry is “inactive”. Besides, the Potency in assay [14] was 27.3 µM (active); in assay [9], 27.5 µM (active); in assay [10], 61.1 µM (active).
In the case of `C=Cc1ccccc1C=C`, the Potency result in assay [16], in assay [11], in assay [2], in [3], in [4] and in assay [5] was “inactive” in each case. For the same compound, the Potency entry in [7], in assay [12], in [8], in [9] and in [10] was “inactive” in each case.
For `CN1CCN(Cc2cc(-c3ccc4[nH]c(=O)oc4c3)co2)[C@@H](c2ccc(F)cc2)C1`, the Potency entry in assay [16], in assay [2], in assay [3], in assay [4], in [5] and in assay [6] was “inactive” throughout. For the same compound, the Potency entry in assay [7], in assay [8] and in assay [10] was “inactive” each time. Also, the Potency in assay [12] is 42 µM (active); in [13], 14.8 µM (active); in [14] it was 16.6 µM (active); in assay [15], 14.8 µM (active).
With `Cc1ccc(-c2ccccc2)cc1`, the Potency result in assay [16], in [2], in assay [3], in assay [4], in [5] and in [6] was “inactive” throughout. In addition, the Potency entry in assay [7], in [12], in assay [8], in assay [13], in assay [15] and in [9] was “inactive” each time.
Take `CC(C)(C)c1ccc(C(O)CCCN2CCC(C(O)(c3ccccc3)c3ccccc3)CC2)cc1` (stereo not drawn): the Potency result in [11], in [2], in [3], in [4], in [5] and in assay [6] was “inactive” throughout. The Potency result in assay [7], in [12], in assay [8], in [9] and in [10] was “inactive” each time. Besides, the Potency was 4.22 µM (active) and 3.76 µM (active) in [13]; “inactive and 9.44 µM (active)” in assay [14]; 9.44 µM (active) in assay [15].
